Results: the supplement of paper PMC10849652
About 7,900 targets were measured; listed, in parts, are those with a hit and a random draw of the rest. About 0.6% of all pairs of compound and target were hits.

Columns and labels:
Test in all cases: log2 fold change, soluble protein after heating vs DMSO (PISA); higher = thermal stabilisation; K562 cells, 10 uM, 30 min; active = over 0.2 and 3.5 SD of the protein, either way, in both replicates (recomputed)
IRAK-1-4 Inhibitor I = compound: C1COCCN1CCN2C3=CC=CC=C3N=C2NC(=O)C4=CC(=CC=C4)[N+](=O)[O-] [IRAK-1-4 Inhibitor I]
In short: (§1)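 K562 cells (2×10^6 cells/mL) were treated with 10 μM compound for 30 min, and aliquots were heated for 3 min over 48°C-58°C. Pooled aliquots were extracted in PBS with 0.5% NP-40 at 4°C, and the supernatant after 21,000xg for 90 min was measured by TMTpro 16plex LC-MS/MS with channel sums equalised. Reported thermal stability, relative to control samples and from duplicates, is a log2 fold change.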

ibrutinib = compound: C=CC(=O)N1CCC[C@@H](n2nc(-c3ccc(Oc4ccccc4)cc3)c3c(N)ncnc32)C1 [ibrutinib]
In short: as §1

[1] = compound: CC(=O)c1cnc2ccc(-c3cc(Cl)c(O)c(Cl)c3)nc2c1N[C@H]1CC[C@H](CN(C)C)CC1
In short: as §1

ralimetinib = compound: CC(C)(C)Cn1c(N)nc2ccc(-c3[nH]c(C(C)(C)C)nc3-c3ccc(F)cc3)nc21 [ralimetinib]
In short: as §1

[2] = compound: CC(C)(O)CC(=O)NCCn1ccc2ncnc(Nc3ccc(Oc4cccc(C(F)(F)F)c4)c(Cl)c3)c21
In short: as §1

[3] = compound: CC(C)C1=C2N=C(C=C(N2N=C1)NCC3=CC=CC=C3)NCCCCCCN
In short: as §1

[4] = compound: CC(C)C[C@@H](C=O)NC(=O)[C@H](CC(C)C)NC(=O)[C@H](CC(C)C)NC(=O)OCc1ccccc1
In short: as §1

pinometostat = compound: CC(C)N(C[C@H]1O[C@@H](n2cnc3c(N)ncnc32)[C@H](O)[C@@H]1O)[C@H]1C[C@@H](CCc2nc3cc(C(C)(C)C)ccc3[nH]2)C1 [pinometostat]
In short: as §1

[5] = compound: CC1=C(C(CC(=O)N1)C2=CC=C(C=C2)C(F)(F)F)C(=O)NC3=C(C=C4C(=C3)C=NN4)F
In short: as §1

[6] = compound: CC1=C(C2=C(C=C1)C(=O)C3=CC=CC=C3N2CCCN)C
In short: as §1

[7] = compound: CC1=C(C=C(C=C1)NC(=O)C2=CC(=CC=C2)C(C)(C)C#N)NC3=CC4=C(C=C3)N=CN(C4=O)C
In short: as §1

[8] = compound: CC1=C(C=C(C=C1)NC(=O)C2=CC(=CC=C2)N(C)C)NC(=O)C3=CC=C(C=C3)O
In short: as §1

[9] = compound: CC1=CC=C(C=C1)SC2=C3C=C(SC3=CN=C2)C(=O)N
In short: as §1

[10] = compound: CC1=NC(=CC=C1)C2=C(N=C(N2)C(C)(C)C)C3=CC4=NC=CN=C4C=C3
In short: as §1

Nexturastat A = compound: CCCCN(Cc1ccc(C(=O)NO)cc1)C(=O)Nc1ccccc1 [Nexturastat A]
In short: as §1

vemurafenib = compound: CCCS(=O)(=O)Nc1ccc(F)c(C(=O)c2c[nH]c3ncc(-c4ccc(Cl)cc4)cc23)c1F [vemurafenib]
In short: as §1

[11] = compound: CCCS(=O)(=O)Nc1ccc(F)c(C(=O)c2c[nH]c3ncc(Cl)cc23)c1F
In short: as §1

[12] = compound: CCCc1cc(C)[nH]c(=O)c1CNC(=O)c1cc(-c2ccnc(N3CCN(C)CC3)c2)cc2c1cnn2C(C)C
In short: as §1

givinostat = compound: CCN(CC)Cc1ccc2cc(COC(=O)Nc3ccc(C(=O)NO)cc3)ccc2c1 [givinostat]
In short: as §1

barasertib = compound: CCN(CCCOc1ccc2c(Nc3cc(CC(=O)Nc4cccc(F)c4)[nH]n3)ncnc2c1)CCOP(=O)(O)O [barasertib]
In short: as §1

Measured: log2 fold change

ASNS (UniProt P08243)
Chain of UniProt P08243 (P08243 whole entry, looked up): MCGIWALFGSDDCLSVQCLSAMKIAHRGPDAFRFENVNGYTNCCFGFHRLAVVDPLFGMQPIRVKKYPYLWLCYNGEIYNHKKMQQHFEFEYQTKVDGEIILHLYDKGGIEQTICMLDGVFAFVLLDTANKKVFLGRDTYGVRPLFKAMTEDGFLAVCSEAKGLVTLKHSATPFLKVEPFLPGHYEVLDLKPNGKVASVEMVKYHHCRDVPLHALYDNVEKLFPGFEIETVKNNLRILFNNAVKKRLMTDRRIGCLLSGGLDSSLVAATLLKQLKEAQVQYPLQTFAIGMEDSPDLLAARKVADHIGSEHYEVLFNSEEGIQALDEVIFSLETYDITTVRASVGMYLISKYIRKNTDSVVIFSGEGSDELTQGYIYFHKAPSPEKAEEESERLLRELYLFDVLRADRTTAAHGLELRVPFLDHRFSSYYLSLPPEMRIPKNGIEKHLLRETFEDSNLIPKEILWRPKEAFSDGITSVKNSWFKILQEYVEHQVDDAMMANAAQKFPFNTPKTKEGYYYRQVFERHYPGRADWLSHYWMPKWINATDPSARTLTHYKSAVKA
inactive: IRAK-1-4 Inhibitor I 0.046 | ibrutinib 0.015 | [1] 0.006 | ralimetinib -0.033 | [2] -0.029 | [3] 0.017 | [4] -0.003 | pinometostat -0.034 | [5] -0.007 | [6] -0.007 | [7] 0.008 | [8] 0.007 | [9] 0.026 | [10] 0.025 | Nexturastat A -0.045 | vemurafenib 0.007 | [11] 0.013 | [12] 0 | givinostat -0.004 | barasertib -0.004

AP2S1 (UniProt P53680)
Chain of UniProt P53680 (P53680 whole entry, looked up): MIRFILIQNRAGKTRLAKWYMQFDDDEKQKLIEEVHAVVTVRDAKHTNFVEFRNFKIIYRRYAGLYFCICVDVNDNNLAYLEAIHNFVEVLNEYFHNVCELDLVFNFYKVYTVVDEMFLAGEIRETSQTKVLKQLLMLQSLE
inactive: IRAK-1-4 Inhibitor I -0.054 | ibrutinib -0.01 | [1] -0.117 | ralimetinib -0.017 | [2] -0.003 | [3] 0.028 | [4] -0.07 | pinometostat 0.038 | [5] -0.009 | [6] 0.091 | [7] 0.009 | [8] -0.028 | [9] -0.036 | [10] 0.037 | Nexturastat A -0.038 | vemurafenib 0.002 | [11] 0.03 | [12] 0.007 | givinostat -0.015 | barasertib -0.034

ATXN7L3 isoform 2 (UniProt Q14CW9)
Chain of UniProt Q14CW9 (Q14CW9 whole entry, looked up): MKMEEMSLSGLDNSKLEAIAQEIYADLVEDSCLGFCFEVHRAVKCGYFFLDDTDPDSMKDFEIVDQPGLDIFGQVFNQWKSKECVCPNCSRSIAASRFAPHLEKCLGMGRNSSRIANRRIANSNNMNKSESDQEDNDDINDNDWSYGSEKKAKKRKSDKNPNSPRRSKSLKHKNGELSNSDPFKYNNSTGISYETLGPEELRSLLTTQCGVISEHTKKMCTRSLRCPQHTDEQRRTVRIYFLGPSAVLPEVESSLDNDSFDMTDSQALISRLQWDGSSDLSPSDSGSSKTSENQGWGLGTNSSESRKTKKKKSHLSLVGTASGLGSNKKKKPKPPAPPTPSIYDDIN
inactive: IRAK-1-4 Inhibitor I 0.114 | ibrutinib 0.147 | [1] 0.027 | ralimetinib 0.036 | [3] 0.066 | [4] -0.053 | pinometostat 0.093 | [5] 0.018 | [7] 0.013 | [8] -0.017 | [10] -0.09 | [12] 0.137 | givinostat -0.046 | barasertib -0.042

ABITRAM (UniProt Q9NX38)
Chain of UniProt Q9NX38 (Q9NX38 whole entry, looked up): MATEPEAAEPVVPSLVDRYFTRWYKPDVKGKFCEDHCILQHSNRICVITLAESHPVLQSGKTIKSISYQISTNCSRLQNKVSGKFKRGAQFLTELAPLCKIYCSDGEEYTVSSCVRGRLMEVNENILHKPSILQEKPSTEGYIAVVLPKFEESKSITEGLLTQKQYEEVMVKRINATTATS
inactive: IRAK-1-4 Inhibitor I 0.041 | ibrutinib 0.005 | [1] -0.073 | ralimetinib -0.088 | [2] -0.008 | [4] 0.016 | pinometostat -0.025 | [5] 0.049 | [6] 0.001 | [7] 0.011 | [8] -0.036 | [9] 0.062 | [10] 0.027 | Nexturastat A -0.114 | vemurafenib 0 | [11] 0.095 | [12] -0.252 | barasertib 0.03

AFDN isoform 1 (UniProt P55196)
inactive: IRAK-1-4 Inhibitor I -0.046 | ibrutinib -0.015 | [1] -0.102 | ralimetinib -0.12 | [2] -0.048 | [3] -0.001 | [4] 0.002 | pinometostat -0.072 | [7] 0.035 | [8] 0.083 | [10] 0.03 | Nexturastat A -0.164 | vemurafenib 0.342 | [12] 0.062 | givinostat 0.259 | barasertib -0.045

ABCA4 (UniProt P78363)
Chain of UniProt P78363 (P78363 whole entry, looked up): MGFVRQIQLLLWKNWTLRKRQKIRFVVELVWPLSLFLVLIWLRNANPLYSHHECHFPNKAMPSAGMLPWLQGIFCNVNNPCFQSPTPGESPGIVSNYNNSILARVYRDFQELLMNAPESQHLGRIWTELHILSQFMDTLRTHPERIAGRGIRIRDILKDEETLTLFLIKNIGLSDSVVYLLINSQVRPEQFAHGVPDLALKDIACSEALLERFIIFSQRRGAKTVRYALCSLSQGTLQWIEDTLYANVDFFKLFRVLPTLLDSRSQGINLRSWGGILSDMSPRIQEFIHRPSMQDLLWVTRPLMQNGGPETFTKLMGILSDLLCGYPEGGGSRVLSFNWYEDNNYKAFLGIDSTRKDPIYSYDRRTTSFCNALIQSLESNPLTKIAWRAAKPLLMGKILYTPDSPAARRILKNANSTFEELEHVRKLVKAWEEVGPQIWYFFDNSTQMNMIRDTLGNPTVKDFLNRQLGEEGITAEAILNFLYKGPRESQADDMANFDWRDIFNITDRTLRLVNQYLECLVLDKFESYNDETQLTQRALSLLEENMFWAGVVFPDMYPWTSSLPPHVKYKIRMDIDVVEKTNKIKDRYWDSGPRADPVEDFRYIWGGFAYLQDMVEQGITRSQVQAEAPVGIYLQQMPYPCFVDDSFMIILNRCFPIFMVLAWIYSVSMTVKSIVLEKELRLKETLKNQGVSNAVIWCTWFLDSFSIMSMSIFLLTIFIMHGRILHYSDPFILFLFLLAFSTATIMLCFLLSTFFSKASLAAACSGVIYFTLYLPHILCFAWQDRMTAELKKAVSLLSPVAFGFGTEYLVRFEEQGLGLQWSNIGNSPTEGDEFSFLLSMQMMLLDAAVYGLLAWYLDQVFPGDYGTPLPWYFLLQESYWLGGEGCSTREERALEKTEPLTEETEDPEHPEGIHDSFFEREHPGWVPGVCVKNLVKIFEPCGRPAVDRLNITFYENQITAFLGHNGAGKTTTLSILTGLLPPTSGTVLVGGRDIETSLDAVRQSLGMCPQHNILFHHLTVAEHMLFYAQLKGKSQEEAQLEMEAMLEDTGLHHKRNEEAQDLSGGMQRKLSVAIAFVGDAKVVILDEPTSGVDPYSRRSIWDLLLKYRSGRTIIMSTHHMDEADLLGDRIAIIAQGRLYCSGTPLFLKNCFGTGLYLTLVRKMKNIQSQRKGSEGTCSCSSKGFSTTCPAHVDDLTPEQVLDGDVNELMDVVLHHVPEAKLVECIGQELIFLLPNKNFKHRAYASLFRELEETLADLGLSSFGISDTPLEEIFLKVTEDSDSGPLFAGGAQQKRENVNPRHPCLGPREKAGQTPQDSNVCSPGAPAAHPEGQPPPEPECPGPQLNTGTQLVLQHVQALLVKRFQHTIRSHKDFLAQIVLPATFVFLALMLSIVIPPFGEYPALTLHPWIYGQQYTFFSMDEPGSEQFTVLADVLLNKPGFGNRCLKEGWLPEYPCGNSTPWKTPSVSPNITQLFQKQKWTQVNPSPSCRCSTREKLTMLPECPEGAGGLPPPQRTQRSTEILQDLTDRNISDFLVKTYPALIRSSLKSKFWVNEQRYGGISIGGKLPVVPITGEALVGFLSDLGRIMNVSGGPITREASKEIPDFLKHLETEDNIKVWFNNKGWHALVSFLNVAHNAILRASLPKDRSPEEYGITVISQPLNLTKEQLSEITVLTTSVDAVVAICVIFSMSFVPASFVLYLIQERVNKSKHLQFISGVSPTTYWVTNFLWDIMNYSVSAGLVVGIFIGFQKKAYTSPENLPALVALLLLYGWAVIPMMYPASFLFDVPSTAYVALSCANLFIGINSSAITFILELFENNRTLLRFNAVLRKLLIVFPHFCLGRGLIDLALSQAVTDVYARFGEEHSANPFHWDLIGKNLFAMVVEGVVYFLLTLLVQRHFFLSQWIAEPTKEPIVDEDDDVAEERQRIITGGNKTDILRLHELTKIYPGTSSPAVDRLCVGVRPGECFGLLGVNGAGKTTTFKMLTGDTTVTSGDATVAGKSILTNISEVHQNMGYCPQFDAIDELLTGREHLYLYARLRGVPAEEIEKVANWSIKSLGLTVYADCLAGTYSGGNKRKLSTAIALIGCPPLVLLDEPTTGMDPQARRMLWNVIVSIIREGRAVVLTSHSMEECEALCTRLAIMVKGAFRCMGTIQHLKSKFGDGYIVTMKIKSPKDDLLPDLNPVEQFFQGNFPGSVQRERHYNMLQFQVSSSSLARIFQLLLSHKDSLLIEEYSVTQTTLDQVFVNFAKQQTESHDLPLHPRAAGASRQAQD
active: Nexturastat A 0.576
inactive: IRAK-1-4 Inhibitor I 0.128 | ibrutinib 0.078 | [1] -0.014 | ralimetinib 0.215 | [2] -0.047 | [3] 0.127 | [4] 0.481 | pinometostat -0.06 | [5] -0.05 | [6] 0.082 | [7] -0.145 | [8] -0.068 | [10] -0.168 | [12] 0.033 | givinostat 0.23 | barasertib 0.015

ASB6 (UniProt Q9NWX5)
Chain of UniProt Q9NWX5 (Q9NWX5 whole entry, looked up): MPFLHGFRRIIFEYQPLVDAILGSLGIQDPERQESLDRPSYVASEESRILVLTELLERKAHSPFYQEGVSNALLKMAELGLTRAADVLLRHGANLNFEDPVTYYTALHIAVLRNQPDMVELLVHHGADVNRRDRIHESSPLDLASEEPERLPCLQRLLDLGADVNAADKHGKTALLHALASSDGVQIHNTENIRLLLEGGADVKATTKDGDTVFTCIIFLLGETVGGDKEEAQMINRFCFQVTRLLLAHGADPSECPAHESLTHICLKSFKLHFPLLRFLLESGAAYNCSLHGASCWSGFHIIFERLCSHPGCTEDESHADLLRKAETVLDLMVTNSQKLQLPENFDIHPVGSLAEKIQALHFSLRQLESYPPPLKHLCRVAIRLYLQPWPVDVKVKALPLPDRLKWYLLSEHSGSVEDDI
inactive: IRAK-1-4 Inhibitor I 0.106 | ibrutinib -0.108 | [1] 0.039 | ralimetinib 0.343 | [2] -0.274 | [3] -0.055 | [4] 0.069 | pinometostat -0.031 | [5] 0.059 | [7] -0.085 | [8] -0.033 | [9] 0.117 | [10] -0.175 | Nexturastat A 0.125 | vemurafenib -0.144 | [11] 0.108 | [12] -0.039 | givinostat 0.108 | barasertib 0.031

ALG14 (UniProt Q96F25)
Chain of UniProt Q96F25 (Q96F25 whole entry, looked up): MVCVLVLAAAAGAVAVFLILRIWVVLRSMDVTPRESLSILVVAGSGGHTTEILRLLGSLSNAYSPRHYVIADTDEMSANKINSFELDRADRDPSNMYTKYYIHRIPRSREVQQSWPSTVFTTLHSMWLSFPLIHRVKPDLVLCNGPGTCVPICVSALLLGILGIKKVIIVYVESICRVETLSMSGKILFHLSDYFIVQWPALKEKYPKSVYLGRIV
inactive: IRAK-1-4 Inhibitor I 0.007 | ibrutinib 0.104 | [1] -0.157 | ralimetinib -0.12 | [2] -0.115 | [3] -0.098 | [4] 0.093 | pinometostat 0.038 | [5] 0.002 | [6] 0.195 | [8] -0.13 | [9] 0.045 | [10] 0.068 | Nexturastat A -0.479 | vemurafenib -0.053 | [11] 0.052 | [12] -0.131 | givinostat 0.03 | barasertib 0.03

APH1A (UniProt Q96BI3)
Chain of UniProt Q96BI3 (Q96BI3 whole entry, looked up): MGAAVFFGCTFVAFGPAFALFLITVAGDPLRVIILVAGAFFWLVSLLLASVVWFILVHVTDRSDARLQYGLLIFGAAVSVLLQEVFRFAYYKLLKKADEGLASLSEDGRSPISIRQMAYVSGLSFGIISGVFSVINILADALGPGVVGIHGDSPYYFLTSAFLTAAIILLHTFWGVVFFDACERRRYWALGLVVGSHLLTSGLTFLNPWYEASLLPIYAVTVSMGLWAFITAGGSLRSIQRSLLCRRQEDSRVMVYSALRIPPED
inactive: IRAK-1-4 Inhibitor I 0.021 | ibrutinib 0.036 | [1] -0.076 | [3] -0.047 | pinometostat -0.056 | [5] 0.028 | [6] -0.03 | [7] -0.136 | [9] 0.091 | [10] 0.042 | vemurafenib 0.237 | [11] 0.121 | [12] -0.085 | givinostat 0.021 | barasertib 0.002
